# Measurements as given in PubChem BioAssay (NCI).
# Where “and” joins values, the source holds several entries; their conditions need not be identical. Equal values may be shown once. About 83,000 compounds went through this panel and 20% of them were active in at least one assay; those are over-represented in the sample as a whole.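 Results are percent growth after 48 hours of single-concentration exposure. 100 means growth as in untreated cells, lower positive values show inhibition; negative values down to -100 show cell death.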 Where a structure was tested more than once in an assay, its records may differ in their call. Calls of active or inactive are those of the source. Rule for the calls: active = growth percent below 10; inactive = the rest.
# Tests used:
# Experiment in all cases: NCI-60 one-dose screen, 48 h (100 = growth as untreated, 0 = no growth, -100 = all killed)
# Details in all cases: 10 µM unless noted
# [1] = test system: SR leukemia
# [2] = test system: RPMI-8226 leukemia
# [3] = test system: OVCAR-8 ovarian
# [4] = test system: OVCAR-5 ovarian
# [5] = test system: OVCAR-4 ovarian
# [6] = test system: SK-OV-3 ovarian
# [7] = test system: IGROV1 ovarian
# [8] = test system: OVCAR-3 ovarian
# [9] = test system: HS 578T breast
# [10] = test system: NCI/ADR-RES ovarian
Structure (SMILES),growth [1],growth [2],growth [3],growth [4],growth [5],growth [6],growth [7],growth [8],growth [9],growth [10]
O=C(c1ccccc1)c1cc2ccccc2oc1=O,107% (inactive),84.3% (inactive),96.9% (inactive),102% (inactive),95.2% (inactive),100% (inactive),64.8% (inactive),107% (inactive),90.6% (inactive),100% (inactive)
CCCCCCCCCCCCCCCCCC[S+](C)CC (stereo not given),32.7% (inactive),30.4% (inactive),13.9% (inactive),9.31% (active),7.76% (active),49.5% (inactive),-34.2% (active),45.1% (inactive),35.9% (inactive),84.7% (inactive)
O=C1C=CC(=O)N1C1CCCCCCCCCCC1,5.7% (active),31.1% (inactive),86% (inactive),99.8% (inactive),89.5% (inactive),90.6% (inactive),80.3% (inactive),53% (inactive),108% (inactive),102% (inactive)
CN(C)c1ccc(/C=C/c2cc[n+](C)c(/C=C/c3ccc(N(C)C)cc3)c2)cc1,-34.3% (active),-26.4% (active),5.17% (active),21.9% (inactive),19.9% (inactive),7.83% (active),11% (inactive),20.5% (inactive),32.9% (inactive),58.8% (inactive)
CCCCCC/C=C1\CCC(CN2CCCC2)C1=O (stereo not given),43.5% (inactive),-12.2% (active),106% (inactive),135% (inactive),109% (inactive),110% (inactive),113% (inactive),103% (inactive),96.3% (inactive),105% (inactive)
COc1cc(OC)c(/C=C/c2c3ccccc3cc[n+]2C)c(OC)c1,-18.2% (active),6.51% (active),5.21% (active),56.5% (inactive),24.9% (inactive),35% (inactive),13.2% (inactive),5.9% (active),46.3% (inactive),96.6% (inactive)
COc1cc(/C=C2\SC(=S)N(/C=C/c3nc4ccccc4[nH]c3=O)C2=O)cc(OC)c1OC,63.6% (inactive),86.2% (inactive),86.4% (inactive),88.3% (inactive),84.5% (inactive),76.3% (inactive),89.8% (inactive),89.4% (inactive),74.4% (inactive),86.6% (inactive)
O=C1C=CC(=O)N1c1cccc2c1CCCC2,87.6% (inactive),100% (inactive),110% (inactive),103% (inactive),102% (inactive),99.5% (inactive),97.5% (inactive),106% (inactive),114% (inactive),112% (inactive)
O=C1C(=O)c2cccnc2-c2ncccc21,-45.5% (active),-29.7% (active),-33% (active),-57.6% (active),-100% (active),-32.8% (active),-53.8% (active),-100% (active),-47.5% (active),-96.3% (active)
CCCN(CCC)C(=O)c1ccc(C)cc1,95% (inactive),93.3% (inactive),103% (inactive),95.3% (inactive),110% (inactive),94.9% (inactive),106% (inactive),109% (inactive),84.1% (inactive),100% (inactive)
CCC[CH2][Sn]1([CH2]CCC)[O]C2C(CO)OC(n3ccc(N)nc3=O)C2[O]1 (stereo not given),-30.5% (active),-28.7% (active),-44.7% (active),-41.9% (active),-53% (active),28.2% (inactive),-23% (active),-90.8% (active),-12.4% (active),24.8% (inactive)
CN=C(N)N/N=C(\c1ccccc1)c1ccc(Br)cc1,-15.2% (active),27.5% (inactive),1.03% (active),32.4% (inactive),42.1% (inactive),-1.99% (active),-7.13% (active),2.68% (active),18.4% (inactive),9% (active)
Cc1cc(C(N)=O)cc(C)c1C(=O)OCCCl,89.6% (inactive),111% (inactive),102% (inactive),108% (inactive),103% (inactive),105% (inactive),111% (inactive),99.5% (inactive),97% (inactive),107% (inactive)
OC(c1cc(-c2ccc(C(F)(F)F)cc2)nc(C(F)(F)F)c1)C1CCCCN1 (stereo not given),-37.6% (active) and -57.5% (active) and -38.9% (active),-35.4% (active) and -61.4% (active) and -21% (active),-57.7% (active) and -54.5% (active) and -34.4% (active),30.4% (inactive) and -33.3% (active) and 61% (inactive),-6.94% (active) and -29.6% (active) and 39.1% (inactive),24.4% (inactive) and 39.9% (inactive) and 86.2% (inactive),-25.6% (active) and -92.4% (active) and 30.5% (inactive),-70.3% (active) and -68.3% (active) and 8.69% (active),-3.8% (active) and -53.8% (active) and 48.9% (inactive),-31.5% (active) and -50% (active) and 25% (inactive)
CC[n+]1ccc(Nc2ccc(NC(=O)c3ccc(Nc4cc[n+](CC)c5ccc([N+](=O)[O-])cc45)cc3)cc2)cc1,75.7% (inactive),41.9% (inactive),79% (inactive),107% (inactive),56.8% (inactive),84.5% (inactive),115% (inactive),91.8% (inactive),97% (inactive),106% (inactive)
O=S(=O)(O)c1cnccn1,110% (inactive),104% (inactive),107% (inactive),96.6% (inactive),113% (inactive),89.6% (inactive),105% (inactive),103% (inactive),112% (inactive),102% (inactive)
COc1ccc2c(c1)c(CC(=O)O)c(C)n2C(=O)c1ccc(Cl)cc1,106% (inactive),83.8% (inactive),104% (inactive),105% (inactive),102% (inactive),119% (inactive),99% (inactive),125% (inactive),97.8% (inactive),98% (inactive)
Cc1c(O)ccc(SC#N)c1C,105% (inactive),96.6% (inactive),102% (inactive),97.3% (inactive),107% (inactive),108% (inactive),110% (inactive),90.8% (inactive),124% (inactive),106% (inactive)
Cc1cccc2c(N)c3ccccc3nc12,2.95% (active),-15.4% (active),-9.82% (active),7.56% (active),1.48% (active),-3.15% (active),-13.2% (active),-17.3% (active),16.5% (inactive),-47.5% (active)
CC1(O)CCCCCC1,92.5% (inactive),102% (inactive),102% (inactive),105% (inactive),107% (inactive),93.9% (inactive),103% (inactive),103% (inactive),98.3% (inactive),102% (inactive)
CCOC(=O)c1cc(CC)sc1NC(=O)CC(C)=O,35.1% (inactive),37.4% (inactive),43% (inactive),96.7% (inactive),43.3% (inactive),84.6% (inactive),59.7% (inactive),65.3% (inactive),49.9% (inactive),40% (inactive)
CCOC(=O)/C(=C\c1ccc2ccccc2c1)P(=O)(OCC)OCC,-19.4% (active),-25.3% (active),20.1% (inactive),56.9% (inactive),62% (inactive),113% (inactive),56% (inactive),27.4% (inactive),16.7% (inactive),10.4% (inactive)
CCCc1cc(=O)oc2c3c(c4c(c12)OC(C)(C)CC4)OC(C)[C@H](C)[C@@H]3O (stereo not given in full),45.8% (inactive),10.5% (inactive),81.7% (inactive),86% (inactive),83.9% (inactive),95.3% (inactive),12.7% (inactive),112% (inactive),74.7% (inactive),81.7% (inactive)
O=[N+]([O-])c1cc(-c2ccccc2)c(O)c([N+](=O)[O-])c1,80.4% (inactive),38.9% (inactive),91.7% (inactive),94.6% (inactive),62.6% (inactive),83% (inactive),106% (inactive),69.7% (inactive),84.4% (inactive),94.7% (inactive)
CCOC(=O)C1(C)CCCC1N (stereo not given),90.1% (inactive),109% (inactive),106% (inactive),106% (inactive),99.2% (inactive),131% (inactive),104% (inactive),104% (inactive),98.5% (inactive),116% (inactive)
CCCCCCCCCCCC[n+]1ccc2ccccc2c1,-29.7% (active),-53.7% (active),-37% (active),7.35% (active),-17.2% (active),-26.2% (active),-51.9% (active),-70.3% (active),15.1% (inactive),54.2% (inactive)
O=C1CSC(=S)N1Cc1cccnc1,-10.3% (active),9.56% (active),53.8% (inactive),106% (inactive),91.7% (inactive),106% (inactive),114% (inactive),99.2% (inactive),114% (inactive),106% (inactive)
O=[n+]1c2ccccc2n([O-])c2cc(Cl)ccc21,1.27% (active),73.8% (inactive),43% (inactive),108% (inactive),40.3% (inactive),87.7% (inactive),65.6% (inactive),44.6% (inactive),88.8% (inactive),59.6% (inactive)
